The source of these data is PubChem BioAssay (EPA / NIEHS).

Results filed as inconclusive are left out. Active and inactive are the calls of the source. The calls were made as follows, unless noted: active = hit-call score of the fitted dose curve at least 0.9, where 1 is the maximum; inactive = score below 0.9.

Assay [1] has as its target Paired box protein Pax-6 (Homo sapiens) (UniProt P26367). The assay can be described thus: ATG_Pax6_CIS: Attagene CIS-FACTORIAL HepG2 Assay for human Paired Box 6 (PAX6) (AID 2282956). To be noted: HepG2 CIS-FACTORIAL PAX6 reporter transcription, RNA readout; actives raise or lower the signal. Put shortly: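 Fluorescent RT-PCR products separated by capillary electrophoresis report PAX6-linked promoter mRNA in HepG2 cells 24 h post-dose. Curves fitted bidirectionally, DMSO as negative control.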

Assay [2] can be described thus: ATG_PXRE_CIS: Attagene CIS-FACTORIAL HepG2 Assay for human Pregnane X Receptor Element (PXRE) (AID 2282957). To be noted: HepG2 Attagene CIS-FACTORIAL PXRE reporter, mRNA; actives raise or lower the signal. The essentials:
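Endogenous transcription factor activity in HepG2 was gauged through induction of reporter mRNA driven by a cis-regulating promoter element, sampled 24 h post-treatment. Activity was fitted in both directions against DMSO negative control.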

Assay [3] is described as follows: ATG_PPRE_CIS: Attagene CIS-FACTORIAL HepG2 Assay for human Peroxisome Proliferator-activated Response Element (PPRE) (AID 2282958). To be noted: HepG2 PPRE cis-element reporter, Attagene transcription factor profiling; actives raise or lower the signal. Put shortly: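 Cells are first transfected transiently with the multiplexed reporter library, then dosed for 24 h. Total RNA is reverse-transcribed, amplified, fluorescently end-labeled and HpaI-cut before capillary electrophoresis; activity is fitted bidirectionally against DMSO controls.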

Assay [4] can be described thus: ATG_RORE_CIS: Attagene CIS-FACTORIAL HepG2 Assay for human RAR-related Orphan Receptor Element (RORE) (AID 2282959). To be noted: HepG2 Attagene cis-factorial RORE reporter, mRNA; actives raise or lower the signal. The essentials:
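Cells were HepG2 carrying transfected cis-regulated reporter constructs, dosed for 24 hours. Total RNA was reverse-transcribed and reporter cDNA amplified, fluorescently labeled and sized by capillary electrophoresis. Activity was fitted bidirectionally relative to DMSO.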

A short description of assay [5]: ATG_Sox_CIS: Attagene CIS-FACTORIAL HepG2 Assay for human SRY-box transcription factor (SOX) (AID 2282960). To be noted: HepG2 Attagene cis-factorial SOX reporter, mRNA; actives raise or lower the signal. The essentials:
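Transient MRTU transfection of HepG2; 24 h compound incubation; TriZol RNA, oligo(dT) RT, PCR, 6-FAM primer extension, HpaI cut, CE. Bidirectional fit, DMSO = baseline.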

In assay [6] the target is Transcription factor Sp1 (Homo sapiens) (UniProt P08047). As to the kind of experiment: ATG_Sp1_CIS: Attagene CIS-FACTORIAL HepG2 Assay for human Specificity Protein 1 (Sp1) (AID 2282961). To be noted: HepG2 Sp1 cis-reporter transcription, actives raise or lower the signal. Put shortly: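 Endogenous Sp1 activity was gauged in human liver HepG2 cells bearing transfected reporter units under a cis-regulating promoter. After 24 h dosing, reporter mRNA was quantified by RT-PCR with capillary electrophoresis, and activity fitted bidirectionally versus DMSO.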

Assay [7] is described as follows: ATG_SREBP_CIS: Attagene CIS-FACTORIAL HepG2 Assay for human Sterol Regulatory Element Binding (SREBP) (AID 2282962). To be noted: HepG2 Attagene cis-factorial SREBP reporter, mRNA; actives raise or lower the signal. Put shortly: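 Endogenous factor activity is measured in HepG2 through multiplexed reporter units under cis-element control. Following a 24 h incubation, reporter transcripts are reverse-transcribed, PCR-amplified and sized by capillary electrophoresis; activity is fitted in both directions relative to DMSO.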

Assay [8] in a line: ATG_TA_CIS: Attagene CIS-FACTORIAL HepG2 Assay for human TA Basal Promoter (AID 2282964). To be noted: HepG2 Attagene CIS-factorial TA basal promoter reporter; actives raise or lower the signal. Put shortly: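 Background internal-marker endpoint from a 52-component HepG2 cis-reporter panel. Cells treated 24 h; reporter transcripts quantified via RT-PCR and CE fluorescence against DMSO baseline.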

The nature of assay [9]: ATG_TCF_b_cat_CIS: Attagene CIS-FACTORIAL HepG2 Assay for human T-Cell-Factor with beta-catenin (TCF/b-cat) (AID 2282965). To be noted: HepG2 TCF/beta-catenin cis-reporter transcription, actives raise or lower the signal. The essentials: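 Endogenous transcription factor activity is captured through cis-promoter reporter constructs transiently introduced into human HepG2 liver cells. Induced reporter mRNA is measured after 24 h and fitted bidirectionally relative to DMSO.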

Assay [10] in a line: ATG_TAL_CIS: Attagene CIS-FACTORIAL HepG2 Assay for human TAL Basal Promoter (AID 2282966).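 Also: background control endpoint measuring basal TAL promoter reporter mRNA not a specific factor.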 To be noted: HepG2 Attagene cis-factorial TAL promoter reporter; actives raise or lower the signal. Put shortly: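 Endogenous transcription-factor activity is sensed in HepG2 cells through transfected cis-promoter reporter constructs. After 24 h dosing, reporter transcripts are quantified by RT-PCR and capillary electrophoresis. Gain or loss of signal is fitted relative to DMSO.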

A short description of assay [11]: ATG_TGFb_CIS: Attagene CIS-FACTORIAL HepG2 Assay for human Transforming Growth Factor (TGF) (AID 2282967). To be noted: HepG2 Attagene CIS TGFb reporter, mRNA transcription; actives raise or lower the signal. Put shortly: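 Liver HepG2 line, cis-factorial reporter panel, 24 h dosing. Quantitation: RT-PCR products labeled with 6-FAM, cut with HpaI, resolved by capillary electrophoresis; DMSO-referenced bidirectional analysis.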

Assay [12] is described as follows: ATG_VDRE_CIS: Attagene CIS-FACTORIAL HepG2 Assay for human Vitamin D Receptor Element (VDRE) (AID 2282968). To be noted: HepG2 VDRE cis-reporter transcription, actives raise or lower the signal. The essentials:
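Measures endogenous factor activity through cis-element-driven reporter transcripts in transiently transfected HepG2. Cells are treated 24 h; reporter mRNA is quantified by RT-PCR and capillary electrophoresis; fitting is bidirectional.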

For assay [13], the target named is Estrogen receptor (Homo sapiens) (UniProt P03372). The assay can be described thus: ATG_ERa_TRANS: Attagene TRANS-FACTORIAL HepG2 Assay for human Estrogen Receptor alpha (ERa) (AID 2282970; active = hit-call score of the fitted dose curve at least 0.9, where 1 is the maximum). To be noted: HepG2 Attagene TRANS ERa GAL4 reporter, mRNA. Put shortly: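 Transfected HepG2 cells carrying GAL4-UAS-driven reporter units were dosed for 24 hours. Total RNA was reverse-transcribed, reporter sequences PCR-amplified, FAM-labelled, HpaI-digested and resolved by capillary electrophoresis. Increases over DMSO control defined activity.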

Assay [14] has as its target X-box-binding protein 1 (Homo sapiens) (UniProt P17861). As to the kind of experiment: ATG_Xbp1_CIS: Attagene CIS-FACTORIAL HepG2 Assay for human X-box Binding Protein 1 (XBP1) (AID 2282972). To be noted: HepG2 XBP1 cis-element reporter, Attagene multiplex; actives raise or lower the signal. Put shortly:
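Multiplexed cis-reporter readout in transfected HepG2 liver cells. Exposure lasted 24 hours. Activity in either direction was fitted against DMSO as negative control and baseline.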

The nature of assay [15]: ATG_M_19_TRANS: Attagene TRANS-FACTORIAL HepG2 Assay for M19 Transcription Factor (Internal Marker) (AID 2282974; active = hit-call score of the fitted dose curve at least 0.9, where 1 is the maximum). To be noted: HepG2 Attagene TRANS-FACTORIAL M19 internal marker reporter. The essentials:
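Cells: human HepG2, transiently transfected with multiplexed reporter transcription units. Exposure: 24 h. Detection: RT-PCR of reporter mRNA with capillary electrophoresis. Analysis: gain-of-signal vs DMSO.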

In assay [16] the target is Signal transducer and activator of transcription 3 (Homo sapiens) (UniProt P40763). The assay can be described thus: ATG_STAT3_CIS: Attagene CIS-FACTORIAL HepG2 Assay for human Signal Transducer and Activator of Transcription 3 (STAT3) (AID 2282963). To be noted: HepG2, Attagene cis-factorial STAT3 reporter transcription; actives raise or lower the signal. The essentials:
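Cis-factorial format: endogenous transcription factors in HepG2 drive transfected reporter units. After 24 h treatment, reporter RNA was reverse-transcribed, amplified, FAM-labelled and HpaI-digested before CE analysis; activity scored in both directions against DMSO.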

Assay [17] in a line: ATG_GAL4_TRANS: Attagene TRANS-FACTORIAL HepG2 Assay for GAL4 (Internal Marker) (AID 2282976; active = hit-call score of the fitted dose curve at least 0.9, where 1 is the maximum). To be noted: HepG2 Attagene TRANS GAL4 internal marker reporter. The essentials: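 Fluorescence from capillary electrophoresis of labelled RT-PCR products quantifies reporter mRNA induction after 24 h dosing of HepG2 cells carrying transfected GAL4-UAS reporter transcription units. Vehicle DMSO serves as baseline.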

Signal transducer and activator of transcription 3 (Homo sapiens), sequence (P40763 whole entry, looked up): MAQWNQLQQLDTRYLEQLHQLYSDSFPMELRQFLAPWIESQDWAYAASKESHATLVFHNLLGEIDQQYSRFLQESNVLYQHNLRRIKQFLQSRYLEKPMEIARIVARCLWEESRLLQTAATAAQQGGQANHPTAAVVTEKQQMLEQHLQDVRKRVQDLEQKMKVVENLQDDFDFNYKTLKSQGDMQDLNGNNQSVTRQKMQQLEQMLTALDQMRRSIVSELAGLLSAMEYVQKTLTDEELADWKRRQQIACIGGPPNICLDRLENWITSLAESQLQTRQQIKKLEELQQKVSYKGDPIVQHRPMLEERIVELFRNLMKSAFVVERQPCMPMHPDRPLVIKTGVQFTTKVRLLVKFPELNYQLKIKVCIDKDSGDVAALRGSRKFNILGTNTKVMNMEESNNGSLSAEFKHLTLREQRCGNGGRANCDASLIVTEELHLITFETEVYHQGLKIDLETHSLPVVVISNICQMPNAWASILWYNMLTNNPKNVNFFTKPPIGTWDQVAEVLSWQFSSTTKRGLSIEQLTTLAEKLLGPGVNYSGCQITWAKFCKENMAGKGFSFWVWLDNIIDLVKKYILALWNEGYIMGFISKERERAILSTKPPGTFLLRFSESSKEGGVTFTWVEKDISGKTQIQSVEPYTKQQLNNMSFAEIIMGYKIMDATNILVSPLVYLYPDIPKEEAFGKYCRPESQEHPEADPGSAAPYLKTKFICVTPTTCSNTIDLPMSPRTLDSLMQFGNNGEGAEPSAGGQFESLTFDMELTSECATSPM
Estrogen receptor (Homo sapiens), sequence (P03372 whole entry, looked up, the tested form may be a part): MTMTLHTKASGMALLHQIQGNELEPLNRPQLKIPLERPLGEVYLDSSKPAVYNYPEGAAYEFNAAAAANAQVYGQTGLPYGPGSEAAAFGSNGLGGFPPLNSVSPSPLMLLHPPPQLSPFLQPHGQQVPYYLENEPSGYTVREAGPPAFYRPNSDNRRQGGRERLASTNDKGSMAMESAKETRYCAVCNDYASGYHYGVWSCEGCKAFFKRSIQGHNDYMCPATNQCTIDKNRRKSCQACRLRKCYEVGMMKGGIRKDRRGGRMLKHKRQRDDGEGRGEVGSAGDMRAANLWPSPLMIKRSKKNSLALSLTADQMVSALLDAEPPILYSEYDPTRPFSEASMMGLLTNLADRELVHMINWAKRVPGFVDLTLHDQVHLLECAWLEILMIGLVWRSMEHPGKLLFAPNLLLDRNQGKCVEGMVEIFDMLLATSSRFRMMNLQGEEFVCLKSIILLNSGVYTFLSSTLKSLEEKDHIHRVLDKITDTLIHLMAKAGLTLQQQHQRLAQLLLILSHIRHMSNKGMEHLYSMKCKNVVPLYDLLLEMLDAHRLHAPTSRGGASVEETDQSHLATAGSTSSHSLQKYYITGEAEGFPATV
X-box-binding protein 1 (Homo sapiens), sequence (P17861 whole entry, looked up): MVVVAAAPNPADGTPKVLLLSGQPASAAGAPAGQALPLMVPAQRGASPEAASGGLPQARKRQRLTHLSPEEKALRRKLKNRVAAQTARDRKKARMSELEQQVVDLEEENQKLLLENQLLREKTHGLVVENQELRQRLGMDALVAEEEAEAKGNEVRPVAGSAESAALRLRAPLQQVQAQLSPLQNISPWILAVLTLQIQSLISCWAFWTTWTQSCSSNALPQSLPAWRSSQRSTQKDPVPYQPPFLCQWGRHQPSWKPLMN
Paired box protein Pax-6 (Homo sapiens), sequence (P26367 whole entry, looked up): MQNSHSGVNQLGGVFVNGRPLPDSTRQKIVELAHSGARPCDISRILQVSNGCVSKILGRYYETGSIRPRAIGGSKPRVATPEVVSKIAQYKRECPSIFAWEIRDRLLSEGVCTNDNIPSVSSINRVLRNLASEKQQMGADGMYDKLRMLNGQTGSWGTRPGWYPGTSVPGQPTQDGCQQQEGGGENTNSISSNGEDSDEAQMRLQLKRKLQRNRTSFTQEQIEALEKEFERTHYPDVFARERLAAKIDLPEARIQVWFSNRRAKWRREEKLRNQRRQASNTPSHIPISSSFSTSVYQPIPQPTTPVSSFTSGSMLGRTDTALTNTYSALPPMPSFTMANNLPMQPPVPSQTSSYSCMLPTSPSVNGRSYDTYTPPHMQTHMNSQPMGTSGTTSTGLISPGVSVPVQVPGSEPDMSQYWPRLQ
Transcription factor Sp1 (Homo sapiens), sequence (P08047 whole entry, looked up): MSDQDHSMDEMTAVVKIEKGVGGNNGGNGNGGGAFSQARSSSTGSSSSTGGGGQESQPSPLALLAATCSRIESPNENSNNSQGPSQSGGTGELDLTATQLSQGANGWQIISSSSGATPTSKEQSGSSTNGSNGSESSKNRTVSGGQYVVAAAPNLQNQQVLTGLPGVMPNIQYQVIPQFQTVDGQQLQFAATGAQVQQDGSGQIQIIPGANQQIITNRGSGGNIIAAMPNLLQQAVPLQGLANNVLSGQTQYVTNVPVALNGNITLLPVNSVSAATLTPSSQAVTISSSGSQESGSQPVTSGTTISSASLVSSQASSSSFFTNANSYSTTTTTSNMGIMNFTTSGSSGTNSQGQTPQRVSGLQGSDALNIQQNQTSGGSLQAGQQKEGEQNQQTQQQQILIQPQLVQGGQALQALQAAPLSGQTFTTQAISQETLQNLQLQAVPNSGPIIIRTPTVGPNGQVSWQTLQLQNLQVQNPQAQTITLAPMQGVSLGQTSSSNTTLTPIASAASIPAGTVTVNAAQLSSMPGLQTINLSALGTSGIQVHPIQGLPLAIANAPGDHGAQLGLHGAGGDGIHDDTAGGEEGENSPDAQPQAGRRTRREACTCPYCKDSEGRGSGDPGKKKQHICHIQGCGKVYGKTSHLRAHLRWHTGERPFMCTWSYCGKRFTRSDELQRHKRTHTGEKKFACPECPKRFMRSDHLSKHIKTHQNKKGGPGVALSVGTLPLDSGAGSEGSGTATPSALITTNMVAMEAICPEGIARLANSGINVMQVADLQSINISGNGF

One may read the AC50 as the concentration giving half of the maximal activity seen. `CCCCC/C=C\C/C=C\CCCCCCCC(=O)O`: the AC50 was 133 µM (active) in [1]; 64.1 µM (active) in assay [2]; 35.1 µM (active) in [3]; 39.6 µM (active) in assay [4]; 100 µM (active) in assay [8]; 100 µM (active) in assay [10]. Besides, in assay [14], the AC50 is 147 µM (active). Further, the compound was classed as inactive in assay [5], in assay [6], in assay [7], in assay [9], in assay [11] and in [12]. The compound was called inactive in [13] and in assay [15].

As for `C=CC(C)(O)CC/C=C(\C)CC` (stereo not drawn), the compound was called inactive in assay [1], in assay [4], in [5], in assay [6], in assay [7] and in assay [16]. The result in [8], in assay [9], in [10], in [11], in [12] and in [14] was inactive. Besides, the compound was classed as inactive in [15]. For the same compound, the figures for the AC50 in [2] and in assay [13] were 4.25 µM (active) and 30.3 µM (active), respectively.

As to `COCC(=O)O`, the compound was called inactive in assay [1], in assay [2], in assay [4], in assay [5], in assay [6] and in assay [7]. The compound was classed as inactive in assay [16], in [8], in assay [9], in assay [10], in assay [11] and in assay [12]. Further, in assay [13], the compound was classed as inactive.

In the case of `Cc1cc(C)n(CO)n1`, the outcome in assay [1], in assay [2], in assay [3], in assay [4], in assay [5] and in [6] was inactive. Besides, the call in assay [7], in [16], in assay [9], in assay [10], in assay [11] and in [12] was inactive. The compound was called inactive in assay [13], in assay [14] and in [17].

As to `O=C(O)/C=C/c1ccccc1`, the outcome in assay [1], in [2], in [3], in assay [5], in assay [6] and in [7] was inactive. The compound was classed as inactive in [16], in assay [8], in assay [9], in [10], in assay [11] and in assay [12]. Besides, the compound was classed as inactive in assay [14] and in [17]. Moreover, the AC50 in [13] was 61.7 µM (active).
